Screening results: PubChem BioAssay, National Center for Advancing Translational Sciences (NCATS)
Most compounds without a hit are left out; they make up all but 7.5% or so of the library.
Rab9 prom act: qHTS Assay for Rab9 Promoter Activators; Huh7 Rab9 promoter-luciferase reporter, luminescence, 24 h; Potency, µM (titrated, usually from 9.22 µM), without a hit: at the highest dose activation, negative = inhibition, actives largely listed as activators; 2.8% of 320,000 active; further: % of control where 0% means no effect; nearly all actives have a fitted effect of over 60% in size
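Luciferase signal after 10 min detection reagent at ambient indicates Rab9 promoter upregulation; stably transfected Huh7 cells were treated 24 h with compound in DMSO at 37 °C, 5% CO2.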
ELG1 genotoxic: qHTS screen for small molecules that induce genotoxicity in human embryonic kidney (HEK293T) cells expressing luciferase-tagged ELG1 | HEK293T ELG1-luciferase reporter, luminescence, 16 h | 1.3% of 330,000 active | AID 504466, 2011 | Potency, µM (doses to about 46 µM), without a hit: at the top dose activity change, positive = activation, most hits filed as activators; further: % of control where 0% means no effect; nearly all actives have a fitted effect of over 60% in size
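Quantitative HTS format in 1536-well plates. HEK293T ELG1-luciferase reporter cells receive test compound and are incubated 16 hr at 37 °C, 5% CO2; ONE-Glo added, 30 min room temperature, then luminescence read.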
FLuc modulator: qHTS profiling assay for firefly luciferase inhibitor/activator using purifed enzyme and Km concentrations of substrates (counterscreen for miR-21 project). Luciferin 4-monooxygenase (Photinus pyralis), P08659. purified FLuc, Km substrates, luminescence inhibition. Potency, µM (top dose mostly 57.5 µM), inactives show at the top dose activity change, negative = inhibition, most hits filed as inhibitors. 6.9% of 360,000 active. AID 588342, 2011;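 further: plate controls were vehicle for no effect and reference inhibitor for full effect; nearly all actives have a fitted effect of over 55% in size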
Target sequence (P08659 whole entry, looked up): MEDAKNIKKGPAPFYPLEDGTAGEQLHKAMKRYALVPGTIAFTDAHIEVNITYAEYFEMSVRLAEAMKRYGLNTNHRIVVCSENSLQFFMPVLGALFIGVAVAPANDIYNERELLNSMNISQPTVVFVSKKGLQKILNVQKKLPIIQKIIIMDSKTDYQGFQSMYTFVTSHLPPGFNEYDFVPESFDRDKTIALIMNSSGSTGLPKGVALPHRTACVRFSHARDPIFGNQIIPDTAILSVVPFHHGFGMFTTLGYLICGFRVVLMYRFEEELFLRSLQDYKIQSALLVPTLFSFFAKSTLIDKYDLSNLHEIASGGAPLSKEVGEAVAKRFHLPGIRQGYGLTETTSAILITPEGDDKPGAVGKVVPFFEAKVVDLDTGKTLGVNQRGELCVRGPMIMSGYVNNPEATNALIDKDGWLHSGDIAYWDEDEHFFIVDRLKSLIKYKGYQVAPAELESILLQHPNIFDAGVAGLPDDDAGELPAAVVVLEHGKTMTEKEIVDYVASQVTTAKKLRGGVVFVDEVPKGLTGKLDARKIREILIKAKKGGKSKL
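Purified P. pyralis luciferase, 10 nM final, with Km-level 10 uM D-luciferin and 10 uM ATP in 50 mM Tris acetate pH 7.5, 10 mM Mg acetate, 0.01% Tween-20, 0.05% BSA; 6-point qHTS titration about 60 µM downward; luminescence read.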
NPC1 prom act: qHTS Assay for NPC1 Promoter Activators. Potency, µM (titrated, usually from 9.22 µM), without a hit: at the highest dose activation, most hits filed as activators. 2.4% of 320,000 active. Huh7 NPC1 promoter luciferase reporter, 24 h; further: % of control where 0% means no effect; nearly all actives have a fitted effect of over 60% in size
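Readout is luciferase luminescence, reflecting NPC1 promoter activation in stably transfected Huh7 cells after 24 h compound exposure at 37 °C in reduced-serum medium with 10% FBS.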
Luc counter: Counterscreen for Luciferase (Kinase-Glo TM) Inhibition. Luciferin 4-monooxygenase (Photuris pensylvanica), Q27757. Kinase-Glo luciferase, ATP luminescence, 8 min. Potency, µM (doses to about 38.3 µM), inactives show at the top dose activity change, negative = inhibition, actives largely listed as inhibitors. 0.28% of 200,000 active. AID 1379, 2008; further: on the % scale 0 is the no-effect control and ±100 the full control effect; nearly all actives have a fitted effect of over 60% in size
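Compound is pinned into ATP-containing buffer (10 uM ATP, imidazole pH 7.2, 7 mM MgCl2). Kinase-Glo luciferase reagent is then added. Light output is recorded following an 8-min room-temperature incubation.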
SMN2 splice up: qHTS Assay for Enhancers of SMN2 Splice Variant Expression; AID 1458, 2008; HEK293 SMN2-luciferase splicing reporter, luminescence, 30-36 h; 2.8% of 210,000 active; Potency, µM (highest dose often 46.1 µM), inactives show at the top dose activity change, positive = activation, most hits filed as activators; further: % of control where 0% means no effect; nearly all actives have a fitted effect of over 55% in size
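qHTS luciferase splicing reporter: luminescence rises when SMN2 exon 7 is included in transfected HEK293 cells. Compound exposure lasted 30-36 h at 37C, with 4.5 mM final sodium butyrate as control, followed by a ONE-Glo read.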
* hit, by the source's call; ? = inconclusive; nt = no result given; [ ] = another dose, or the depositor's remark. The call rests on the fitted dose curve; in most records, active means well fitted curve in the direction sought with a large enough effect; inconclusive means small, poorly fitted or top-dose-only effect, or another doubt; inactive means no such curve, though single readings can be large; an effect the other way counts as inactive or inconclusive. Potency means the concentration at half of the fitted maximal effect.

SMILES	Rab9 prom act	ELG1 genotoxic	FLuc modulator	NPC1 prom act	Luc counter	SMN2 splice up
CC(NC(=O)CCCn1c(=O)c2cccn2c2cccnc21)c1ccccc1 (stereo not drawn)	nt	nt	-2%	nt	nt	nt
O=C(N/N=C/C1CCCCC1)c1ccccn1	-1%	?	13µM*	-6%	-16%	20%
CCCOC(=O)c1ccc(NC(=O)c2ccccc2OC)cc1	14%	16%	?	10%	-3%	-18%
Cc1[nH]c2ccccc2c1C(=O)/C=C/c1ccccc1Cl	3.2µM*	?	8.5µM*	3.2µM*	-3%	11µM*
CN1c2ccccc2C(C)(C)C12CC(c1ccc(S(=O)(=O)N3CCCCC3)cc1)=NO2 (stereo not drawn)	8%	-5%	-1%	-5%	2%	1.1µM*
O=C(Nc1cccc(Cl)c1)NC1CCCCC1	?	8%	?	?	-6%	29%
Cc1ccc(NC(=O)CN2C(=O)S/C(=C/c3ccc(-c4cccc(C(=O)O)c4)o3)C2=O)cc1	13%	-10%	21µM*	13%	2%	?
COc1ccc(/C(N)=N/OC(=O)/C=C/c2ccccc2)cc1	18%	5%	15µM*	-3%	1%	24%
Cc1ccc(OCC(=O)Nc2ccc3nc(SCCOc4ccccc4)sc3c2)cc1	nt	nt	-6%	nt	nt	nt
COc1ccc(NC(=O)c2cc3c(-c4ccc(OC)c(OC)c4)nn(C)c3s2)cc1OC	-1%	-2%	11µM*	0%	-1%	4%
O=C(NCCc1ccccc1)c1ccc2c(c1)CCN2S(=O)(=O)c1ccc(Cl)cc1	nt	nt	-7%	nt	nt	9%
COc1ccc(CCNc2nc(C)c(C(C)=O)s2)cc1OC	0%	-17%	?	2%	nt	nt
COc1ccc2c(CNCCc3ccccc3)c(C(=O)O)n(Cc3cccc(F)c3)c2c1	nt	nt	-11%	nt	nt	nt
O=c1c(-c2ccccc2)nc2cnc(Oc3ccccc3)nc2n1Cc1cccs1	nt	nt	nt	nt	-5%	-16%
Cc1cc(/C=C2/NC(=O)N(c3ccccc3)C2=O)c(C)n1-c1cccnc1	1.6µM*	?	3.4µM*	2.2µM*	-4%	7.9µM*
Cc1ccc2c(C)c(C(=O)N3CCN(Cc4ccc5c(c4)OCO5)CC3)oc2c1C	?	17%	24µM*	?	nt	nt
COc1ncnc2c1oc1ccccc12	-4%	?	12µM*	-2%	-12%	nt
COc1ccccc1C(=O)NC(=O)CSc1nncn1C(C)C	6%	-7%	-1%	0%	nt	nt
O=C(O)c1ccc(-c2ccc(-c3ccccc3)cc2)o1	nt	nt	nt	nt	1%[39.9 µM]	nt
CCCC(=O)Nc1ccc2nn(-c3ccc(CC)cc3)nc2c1	nt	nt	?	nt	nt	14%
COc1cc(/C=C2/C(=N)N3N=C(CC(=O)N4CCOCC4)SC3=NC2=O)ccc1OCc1ccc(F)cc1	8%	?	?	1%	nt	nt
CC(C)Oc1ccc(C(=O)NCc2cccs2)cc1	?	?	13µM*	30%	-2%	22%
Cc1ccc(NC(=O)COc2ccccc2C(N)=O)cc1S(=O)(=O)N1CCCCCC1	-26%	-3%	24µM*	-22%	nt	nt
CCOC(=O)C1CCCN(C(=O)c2cn(CC)c3ccc(S(=O)(=O)N4CCCC4)cc3c2=O)C1 (stereo not drawn)	1%	5%	3%	2%	-7%	-1%
CN1CCN(NC(=O)c2ccc(S(=O)(=O)N3CC4(C)CC3CC(C)(C)C4)cc2)CC1 (stereo not drawn)	-2%	-2%	0%	-3%	nt	nt
COCCCNC(=O)COC(=O)c1ccc(-c2nc3ccccc3s2)s1	?	14%	5.4µM*	23%	-14%	13µM*
C(=C\c1ccccc1)/C=N/Nc1nc2ccccc2s1	1.3µM*	?	2.4µM*	1.6µM*	2%	14µM*
CCCn1c(SCc2nc(-c3ccc(OC)c(OC)c3)no2)nnc1-c1ccccc1	nt	nt	-3%	nt	nt	-24%
